# Experimental data from PubChem BioAssay AID651739 (Broad Institute, 2012).
# About 4,100 (73%) of roughly 5,600 compounds were called active. About 4% were inconclusive and are not listed. The set was probably picked from earlier hits. Not all results are given here. A number with no mark means an inactive call.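 The calls were made as follows: active = mean replicate inhibition above about 95% and at least 55% of replicates individually reaching it (limit read from the data); inconclusive = only one of the two criteria is met; inactive = neither criterion is met.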
# Experiment: blockers of Trypanosoma cruzi growth in host cells – cell-based, NIH3T3 host, beta-gal parasite, luminescence, cherry-pick, confirmation (AID 651739)
# Settings: T. cruzi beta-gal in NIH3T3, GalScreen luminescence, 90 h; at 8.35 µM; stronger effect = higher value
row,Compound,inhibition
1,COc1ccc(C#Cc2ccc([C@H]3[C@H](CO)N4CCCCN(C(=O)Cc5ccccc5)C[C@@H]34)cc2)cc1,95.6% (active)
2,COc1ccc(-c2ccc([C@H]3[C@H](CO)N4CCCCN(C(=O)Cc5ccncc5)C[C@@H]34)cc2)cc1,89.1%
3,C/C=C/c1ccc([C@H]2[C@H](CO)N3CCCCN(C(=O)Cc4ccncc4)C[C@@H]23)cc1,99.2% (active)
4,O=C(Cc1cccnc1)N1CCCCN2[C@@H](CO)[C@H](c3ccc(C#CC4CCCC4)cc3)[C@@H]2C1,103% (active)
5,O=C(Cc1ccccn1)N1CCCCN2[C@@H](CO)[C@@H](c3ccc(C#Cc4ccccc4)cc3)[C@@H]2C1,112% (active)
